Reference: PubChem BioAssay (Tox21)
Inconclusive results are not listed. Activity calls are given as the source filed them. The call rests on the fitted dose curve.

Assay: cAMP Responsive Elements (CRE) small molecule agonists, cell-based qHTS assay (AID 1963590)
Conditions: CRE-bla HEK293T, beta-lactamase FRET ratio, 3 h; series mostly up to 92.4 µM; activation: at the top concentration
Description: U.S. Tox21 Program National Center for Advancing Translational Sciences [NCATS] Division of Preclinical Innovation [DPI] U.S. Environmental Protection Agency [EPA] National Institutes of Environmental Health Sciences [NIEHS] National Toxicology Program [NTP] U.S. Food and Drug Administration [FDA] Tox21 Assay Overview: CREB (cyclic-AMP Responsive Element Binding Protein) is a cellular transcription factor. It binds to certain DNA sequences called cAMP Responsive Elements (CRE) and regulates the transcription of the genes. […] This cell line can be used to find agonists/antagonists of the cyclic AMP signaling pathway. The activation of the report gene under culture conditions can be detected by fluorescence intensity. This cell line has been used to screen the Tox21 10K compound library to identify agonists that induce oxidative stress.
Tox21 Assay Protocol Summary: CRE-bla Hek 293T cells were suspended in assay medium (DMEM containing 10% dialyzed FBS, 0.1 mM NEAA, 1 mM sodium pyruvate and 25 mM HEPES) and dispensed at 2,000 cells/5 uL /well into 1536-well black wall/clear bottom plates using a Multidrop Combi (ThermoFisher Scientific, Waltham, MA) dispenser. After the assay plates were incubated at 37 C/5% CO2 for 18 hrs, 23 nL of compounds dissolved in DMSO, positive controls or DMSO only was transferred to the assay plate by a pintool workstation (Kalypsys, San Diego, CA). After the plates were incubated at 37 C/5% CO2 for 3 hrs, 1 uL of LiveBLAzer B/G FRET substrate (Invitrogen, Carlsbad, CA) was added to each well using Bioraptr Flying Reagent Dispenser (FRD, Aurora Discovery, San Diego, CA). The plates were incubated at room temperature for 2 h.
On the % scale 0 is the no-effect control and ±100 the full control effect.

Row | Compound | activation
1 | CN1CC(=O)NC1=N | -1.45% [at 42.5 µM] (inactive)
2 | CC(CCc1ccccc1)NCC(O)c1ccc(O)c(C(N)=O)c1 (stereo not given) | -0.509% (inactive)
3 | CC(=O)OC(C)c1ccccc1 (stereo not given) | -1.57% (inactive)
4 | N#CC1(N)CCCCC1 | -1.32% (inactive)
5 | CCCCCCCCCCCCCCCCCCO | -0.696% [at 42.5 µM] (inactive)
6 | O=C1CC2(CCCC2)CC(=O)N1 | 0.469% [at 42.5 µM] (inactive)
7 | CC(=O)NCCCCCC(=O)O | 0.0268% [at 42.5 µM] (inactive)
8 | Nc1nnc(-c2cccc(Cl)c2Cl)c(N)n1 | 0.515% [at 42.5 µM] (inactive)
9 | CCN1CCN(c2cc(-c3ccc(F)cc3)c3c(n2)CCCCCC3)CC1 | 0.689% [at 19 µM] (inactive)
10 | CN(C)CCCOC1(Cc2ccccc2)CCCCCC1 | -2.4% [at 42.5 µM] (inactive)
11 | NC(=O)NC(=O)Cc1ccccc1 | -0.0721% [at 42.5 µM] (inactive)
12 | CCC(=O)OC(=O)CC | -1.1% (inactive)
13 | CN(C)C/C=C(/c1ccc(Br)cc1)c1cccnc1 | 0.196% [at 42.5 µM] (inactive)
14 | CN1CCCCC1CCN1c2ccccc2Sc2ccc(S(C)=O)cc21 (stereo not given) | 0.111% [at 42.5 µM] (inactive)
15 | Cc1cccc(CN2CCN(C(c3ccccc3)c3ccc(Cl)cc3)CC2)c1 (stereo not given) | 4.44% [at 42.5 µM] (inactive)
16 | CC(C)(C)c1cc(CCC(=O)NN)cc(C(C)(C)C)c1O | 3.12% (inactive)
17 | CC1(C)C(=O)C(C)(C)C1=O | 0.0704% (inactive)
18 | O=Cc1c2ccccc2c(Cl)c2ccccc12 | 1.36% [at 42.5 µM] (inactive)
19 | COc1cnc(NS(=O)(=O)c2ccc(N)cc2)nc1 | -1.49% [at 42.5 µM] (inactive)
20 | CC(C)SCc1ccco1 | 0.0069% [at 42.5 µM] (inactive)

Row | Compound | activation
21 | Cc1ccc(O)cn1 | 0% (inactive)
22 | C=CCOc1c(Br)cc(Br)cc1Br | 1.09% (inactive)
23 | CC(=O)CC(c1ccc([N+](=O)[O-])cc1)c1c(O)c2ccccc2oc1=O (stereo not given) | 0.379% [at 42.5 µM] (inactive)
24 | Cc1cc(O)c(C)c(C)c1O | 0.11% [at 42.5 µM] (inactive)
25 | BrC/C=C/CBr | -0.306% [at 19 µM] (inactive)
26 | O=Cc1ccccc1[N+](=O)[O-] | -0.966% (inactive)
27 | O=C(NCCc1c[nH]c2ccccc12)c1cccnc1 | -1.94% [at 42.5 µM] (inactive)
28 | C#CCN[C@@H]1CCc2ccccc21 | -1.27% [at 42.5 µM] (inactive)
29 | NC(=O)N1c2ccccc2CC(=O)c2ccccc21 | -0.506% [at 42.5 µM] (inactive)
30 | CCN(CC)CCOC(=O)C1(c2ccccc2)CCCC1 | -3.65% [at 42.5 µM] (inactive)
31 | C#C[C@]1(OC(C)=O)CC[C@H]2[C@@H]3CCC4=C[C@@H](OC(C)=O)CC[C@@H]4[C@H]3CC[C@@]21C | 4.14% [at 42.5 µM] (inactive)
32 | CCCCCCCC/C=C\CCCCCCCC(=O)OC[C@@H](O)[C@H]1OC[C@H](O)[C@H]1O | 0.151% (inactive)
33 | CCC(C)C(=O)OC (stereo not given) | -0.0798% (inactive)
34 | OCCN1C[C@H](O)[C@@H](O)[C@H](O)[C@H]1CO | 0.269% [at 42.5 µM] (inactive)
35 | CC(C)NNC(=O)c1ccncc1 | 0.388% [at 42.5 µM] (inactive)
36 | S=C1NC=NC2N=CNC12 (stereo not given) | 5.16% (inactive)
37 | O=C(CCCl)NCCc1ccccc1 | 0.819% [at 42.5 µM] (inactive)
38 | O=C1c2ccccc2S(=O)(=O)N1CCCCN1CCN(c2ncccn2)CC1 | 1.4% [at 42.5 µM] (inactive)
39 | CCNc1nc(NC(C)(C)C)nc(OC)n1 | 1.47% (inactive)
40 | O=C1OC(=O)c2cccc3cccc1c23 | -4.38% (inactive)
